Results taken from PubChem BioAssay (NCI).
The panel holds about 83,000 compounds, 20% with a hit somewhere; the sample as a whole holds those more often.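 Values shown are percent growth following 48 h exposure of cells in 96-well plates to a single concentration of compound; below 10 was considered active.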 Calls of active or inactive are those of the source.

Each compound was assayed on SK-MEL-28 melanoma (assay: NCI-60 one-dose screen, 48 h (100 = growth as untreated, 0 = no growth, -100 = all killed)). Settings: 10 µM unless noted.
Protocol: Growth inhibition of the SK-MEL-28 human tumor cell line is measured as a screen for anti-cancer activity. Cells are grown in 96 well plates and exposed to the test compound for 48 hours. Compounds are tested at a single concentration, which is 10^-5 M for most compounds. The reported endpoint is percent growth (GI% or GIPRCNT), where numbers from 0 - 100% represent growth inhibition, and numbers from -100% - 0 represent cell death. For example, a value of 40 represents 60% growth inhibition. A value of 0 means no net growth occurred over the course of the experiment. A value of -40 indicates 40% of cells at the beginning of the experiment died by the end of the experiment. A value of -100 means all cells are dead at the end of the experiment.
NCI-60 Human Tumor Cell Lines Screen was performed using the standard one-dose NCI protocol, which is described in more detail at https://dtp.cancer.gov/discovery_development/nci-60/default.htm.
Compounds with GIPRCNT values below 10 were considered active. Activity score was based on GIPRCNT using the following formula: […]
Score is 0 for GIPRCNT values of 100 or above, 50 for GIPRCNT values of 0, and 100 for GIPRCNT values of -100.
In the case of NC(=O)c1cccc(-n2ccc3cc(NC(=O)c4ccc(N5CCOCC5)c(C(F)(F)F)c4)ccc32)n1, the growth is reported as 64.7% (inactive). With COc1cc(-c2nccc3[nH]c(-c4ccc5cc[nH]c5c4)nc23)cc(OC)c1OC the growth was 42.1% (inactive). With N#Cc1ccc(O)c(C2=NCC(c3cccc(Oc4ccccc4)c3)O2)c1 (stereo not given) the growth was 37.5% (inactive). Cc1nc2sc(C(=O)Nc3cccc4ccccc34)c(N)c2cc1C(O)c1ccccc1 (stereo not given) was tested, and the growth was 54.3% (inactive). In the case of Nc1[nH]n2cc(-c3ccccc3)nc2c1N=Nc1ccc(S(N)(=O)=O)cc1, the growth is reported as 45% (inactive). O=C(/C=C/c1ccccc1)Nc1ncc(Cc2ccccc2Cl)s1 was tested, and the growth was 55.7% (inactive). In the case of COC(=O)c1c(C)nc(C)c2c1C(=O)C(Br)=C(NCc1ccccc1)C2=O, the growth is reported as 56.4% (inactive). In the case of N=C(N)c1ccc(-c2ccc(-c3ccc(Cl)cc3Cl)s2)cc1, the growth is reported as 105% (inactive). N#CC1=C(N)Oc2c(ccc3ccccc23)C1c1ccccc1 (stereo not given) was tested, and the growth was 49.4% (inactive). With O=C(Nc1cccc(Cl)c1)Nc1cccc(Cn2c(=O)[nH]c3ccc(Oc4ncccn4)cc3c2=O)c1 the growth was 59.1% (inactive). In the case of CCCCCCC12CCC(=O)N1CCc1cncn12 (stereo not given), the growth is reported as 112% (inactive). In the case of CCN1C(=S)N(c2ccccc2)C2C1NN=c1s/c(=C3\C(=O)N(C(C)C)c4ccccc43)c(=O)n12 (stereo not given), the growth is reported as 102% (inactive). With Cn1cc(-c2nonc2-c2cn(C)c3ccccc23)c2ccccc21 the growth was 57.4% (inactive). CCOC(=O)c1cc(C(=O)c2cc(OC)c(OC)c(OC)c2)n2ncccc12 was tested, and the growth was 67.7% (inactive). O=C(CN1CCOCC1)Nc1nc(-c2cc3ccccc3oc2=O)cs1 was tested, and the growth was 104% (inactive). In the case of Cc1nc2sc(C(=O)Nc3ccc(Br)cc3)c(N)c2cc1C(O)c1ccccc1 (stereo not given), the growth is reported as 67.8% (inactive). For Cc1ccc(Nc2cc(N)nc(N)n2)cc1Cl, the growth was 109% (inactive). With Cc1cccc(/C=C/c2c(C(=O)/C=C/c3ccccc3)c(C)nc3ccccc23)c1 the growth was -61.8% (active). For Nc1c(C(=O)Nc2ccccc2C(F)(F)F)sc2nc3c(cc12)CCC3, the growth was 94.5% (inactive). In the case of C=CCN=c1sc2c(n1NC(=O)c1cc3ccc1CCc1ccc(cc1)CC3)C(=O)c1ccccc1C2=O, the growth is reported as -35.4% (active). With Cc1nc2sc(C(=O)Nc3cccc(Br)c3)c(N)c2cc1C(O)c1ccccc1 (stereo not given) the growth was 61.9% (inactive). COC(=O)/C=C1/SC(=Nc2cccc(OC)c2)N(CCc2c[nH]c3ccc(O)cc23)C1=O was tested, and the growth was 70.9% (inactive). With CCOC(=O)C1=C(c2ccccc2)N=C2SC=C(c3ccc(Cl)cc3)N2C1c1ccc(Br)cc1 (stereo not given) the growth was 98.3% (inactive). In the case of COc1ccc(-c2nc3cc(C(=O)NCc4ccccc4)ccc3n2C2CCCCC2)cc1, the growth is reported as 92.7% (inactive). For CC(=O)c1c(C)nc2ccccc2c1/C=C/c1ccc(F)cc1, the growth was 114% (inactive). In the case of C=C1C(=O)O[C@H]2[C@H]1CC/C(COC(=O)c1cc3ccccc3s1)=C\CC[C@@]1(C)O[C@@H]21, the growth is reported as -70.7% (active). CC(=O)/C(=C\c1c(-c2ccccc2)[nH]c2ccccc12)S(C)(=O)=O was tested, and the growth was 34.4% (inactive). In the case of COc1ccc2c(c1)c(-c1nc(-c3c[nH]c4ccncc34)cs1)cn2C, the growth is reported as -95.7% (active). For O=[N+]([O-])c1ccc(O)cc1Br, the growth was 109% (inactive). With OCCn1cc(-c2nc(-c3c[nH]c4ncccc34)cs2)c2ccccc21 the growth was 104% (inactive). With C#Cc1c2c(c(OC)c3c1OCO3)[C@H]([C@H]1OC(=O)c3c1ccc(OC)c3OC)N(C)CC2 the growth was 95.1% (inactive). With O=C(Nc1nc2cc(C(=O)N3CCN(C(c4ccccc4)c4ccccc4)CC3)ccc2o1)c1ccc(NC2CCCCC2)c([N+](=O)[O-])c1 the growth was 66.5% (inactive). With COc1cc2cc(NCc3cccc(Cl)c3)nc(C)c2cc1OC the growth was 33.3% (inactive). For CN(C)S(=O)(=O)c1cccc(C(=O)Nc2nc(-c3ccc(F)c(F)c3)cs2)c1, the growth was 102% (inactive). O=C(N/N=C/c1ccc(Cl)cc1)c1[nH]c2ccc(Cl)cc2c1-c1ccccc1 was tested, and the growth was 93.3% (inactive). With CCCCn1c(=O)[nH]c(N)c([C@@H]2c3c([nH]c(=O)n(CCCC)c3=O)Oc3ccc4ccccc4c32)c1=O the growth was 44% (inactive). For O=S(=O)(Nc1ccc(F)cc1F)c1ccc(-c2cnc(C3CC3)o2)cc1, the growth was 63.5% (inactive). For COc1ccc(Nc2nnc(-c3ccc(OC)c(OC)c3)o2)cc1, the growth was 106% (inactive). In the case of CCOC(=O)c1c(NC(=O)c2ccc(Cl)cc2)sc2c(CN(C)C)c(O)ccc12, the growth is reported as 73.8% (inactive). For O=C(NCCNc1nccc(Nc2ccc(S(=O)(=O)Nc3ccccn3)cc2)n1)c1cccc([N+](=O)[O-])c1, the growth was 107% (inactive).
